The list is not random: actives were taken first. Their share in the collection is about 12%.
JMJD2A Tudor: blocks the human JMJD2A Tudor domain | O75164 | AlphaScreen JMJD2A-Tudor / H3K4me3 peptide binding | Potency, µM (titrated, usually from 114 µM), for the others: at the top dose activity change, negative = inhibition, actives largely listed as inhibitors | 4.4% of 390,000 active | AID 504339; note: potency is the fitted concentration of half-maximal effect; % is set by controls: 0 for no effect and ±100 for the full control effect; nearly all actives have a fitted effect of over 50% in size
PLK1 PBD inh: PLK1 (human) polo-box domain binding inhibition; Plk1 PBD binding of FITC phosphopeptide, fluorescence polarization; Potency, µM, for inactives: max response, negative = inhibition, usual class: inhibitors; 2.8% of 360,000 active; AID 720504; note: potency is the fitted concentration of half-maximal effect; series mostly up to about 57 µM; % is set by controls: 0 for no effect and ±100 for the full control effect; nearly all actives have a fitted effect of over 65% in size
G9a block: blocks human histone lysine methyltransferase G9a | AID 504332 | Q96KQ7 | Potency, µM (top dose mostly 102 µM), for inactives: at the highest dose activity, negative = inhibition, actives largely listed as inhibitors | G9a H3K9 monomethylation, AlphaScreen, 2 h | 8.8% of 350,000 active; note: potency is the fitted concentration of half-maximal effect; % is set by controls: 0 for no effect and ±100 for the full control effect; nearly all actives have a fitted effect of over 75% in size
Target sequence (Q96KQ7 913-1193 limits assumed): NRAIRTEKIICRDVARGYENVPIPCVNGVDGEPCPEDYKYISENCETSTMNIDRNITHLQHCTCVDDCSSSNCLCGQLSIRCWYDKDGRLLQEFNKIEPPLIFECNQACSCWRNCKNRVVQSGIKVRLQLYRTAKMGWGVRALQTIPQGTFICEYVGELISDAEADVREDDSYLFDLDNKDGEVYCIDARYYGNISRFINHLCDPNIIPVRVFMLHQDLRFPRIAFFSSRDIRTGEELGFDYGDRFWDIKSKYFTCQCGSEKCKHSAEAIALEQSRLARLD
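G9a (20 nM) preincubated 15 min RT with compounds, then 500 nM biotinylated H3K9 peptide and 20 uM SAM added; 2 h RT reaction. Monomethyl-H3K9 product detected by AlphaScreen with anti-H3K9me1 antibody, streptavidin donor and anti-rabbit IgG acceptor beads.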
PI5P4Ka inh: blocks human PI5P4K alpha kinase activity; PI5P4Kalpha enzyme, ADP-Glo luminescence, 60 min; active compounds read low; P48426; 1.2% of 330,000 active; AID 652105; max response, %; active = max response of -50% or lower; inconclusive = between -30% and -50%; inactive = -30% or higher; note: value at the top dose of about 77 µM; % is set by controls: 0 for no effect and ±100 for the full control effect
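Human PI5P4Kalpha with substrate in 0.038 M HEPES pH 7.4, 0.28 mM EGTA, 0.1% CHAPS, 5% DMSO; reaction started with 5 microM ATP (final), 60 min at room temperature. ADP formed read by ADP-Glo luminescence.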
HP1b binding inh: inhibitors of HP1-beta chromodomain binding to methylated histone tails; P83916; AlphaScreen HP1-beta / biotin-H3K9me3 peptide binding; Potency, µM (titrated, usually from 114 µM), for the others: top-dose activity change, negative = inhibition, actives largely listed as inhibitors; 0.56% of 390,000 active; note: potency is the fitted concentration of half-maximal effect; nearly all actives have a fitted effect of over 70% in size
Target sequence (P83916 whole entry, looked up): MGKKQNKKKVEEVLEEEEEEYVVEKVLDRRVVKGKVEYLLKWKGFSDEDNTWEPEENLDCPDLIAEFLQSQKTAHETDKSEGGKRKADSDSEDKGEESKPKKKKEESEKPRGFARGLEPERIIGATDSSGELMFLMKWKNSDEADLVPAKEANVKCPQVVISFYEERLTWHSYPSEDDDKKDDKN
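Compound inhibition of the preformed complex between 50 nM HP1-beta and 50 nM biotinylated H3K9me3 peptide was read by AlphaScreen. Buffer was PBS pH 7.4 with 0.01% Tween-20. Incubations ran 30 min at room temperature, with 10 ug/mL donor/acceptor beads.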
BAZ2B block: BAZ2B (human) inhibition. Q9UIF8. AlphaScreen BAZ2B-H3K14Ac peptide displacement. Potency, µM (doses to about 114 µM), without a hit: at the highest dose activity change, negative = inhibition, most hits filed as inhibitors. 4.4% of 360,000 active. AID 504333; note: potency is the fitted concentration of half-maximal effect; % is set by controls: 0 for no effect and ±100 for the full control effect; nearly all actives have a fitted effect of over 60% in size
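In this displacement format the biotinylated H3(5-23) peptide acetylated at Lys14 serves as ligand at 50 nM, with BAZ2B at 50 nM in PBS pH 7.4 containing 0.01% Tween-20. Donor and acceptor beads are 10 ug/mL final.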
* hit, by the source's call; u = inconclusive; x = no result shown; [ ] = another dose, or the depositor's remark. Unless noted, calls come from the whole dose curve; as a rule, active = well fitted curve in the direction sought with a large enough effect; inconclusive = small, poorly fitted or top-dose-only effect, or another doubt; inactive = no such curve, though single readings can be large; an effect the other way counts as inactive or inconclusive.

SMILES | JMJD2A Tudor | PLK1 PBD inh | G9a block | PI5P4Ka inh | HP1b binding inh | BAZ2B block
Cc1ccc(-n2c(=O)c3c(c4cc(C)ccc4n3C)n(CC(=O)Nc3cc(C)cc(C)c3)c2=O)cc1 | 8% | x | -8%[59 µM] | x | 8% | -8%
COc1ccc(NC2CCCN(C(=O)c3cc4ncccn4n3)C2)cc1 (stereo not drawn) | -20% | -11% | 35µM* | -1 | -3% | -13%
O=C(OCC(=O)N(C1CCCCC1)C1CCCCC1)c1ccc(Cl)nc1 | -34% | -7% | 30%[12.7 µM] | -6 | 20% | -19%
CCOc1cc(/C=C2/C(=N)N3N=C(C)SC3=NC2=O)ccc1OS(=O)(=O)c1ccc(C)cc1 | -22% | 17µM* | 2% | -20 | 1% | 8%
CC(=O)OCc1cnc(C)c2oc(=O)c(C(=O)Nc3cccc(F)c3)cc12 | -17% | x | 24%[59 µM] | x | 21% | -11%
O=C(N/N=C/c1ccnc2ccccc12)c1ccccc1O | 100µM* | -12% | 4% | -22 | 1% | -14%
COc1cc(NC(=O)COC(=O)C2CC(O)CN2S(=O)(=O)c2ccc(Cl)cc2)c(C)cc1[N+](=O)[O-] (stereo not drawn) | -26% | -4% | x | 5 | 21% | x
COc1ccccc1N1CCN(/N=C/c2ccc([N+](=O)[O-])cc2)CC1 | 28µM* | -5% | 18µM* | 15 | u | 18µM*
O=C(COC(=O)c1cncc(Br)c1)Nc1nnc(-c2ccccc2)o1 | 50µM* | -26% | x | u | 25% | x
O=c1cc(CCc2ccccc2)[nH]c(=O)[nH]1 | x | -1% | x | 3 | x | x
CCC(=O)Nc1ccc(C(=O)CSc2nnc(-c3ccccc3F)n2C2CC2)cc1 | -11% | -10% | u | -51* | 31% | -2%
O=C(CSCCc1ccccn1)Nc1ccccn1 | -8% | u | 56µM* | 1 | 51% | -2%
NC(=O)c1cc2ccc(O)cc2oc1=NCc1ccccc1 | -3% | 12µM* | -10%[59 µM] | x | 25% | 1%
O=C(N[C@@H](Cc1ccccc1)C(=O)CCl)OCc1ccccc1 | -9% | 30µM* | 15µM* | 1 | 55% | 4%
Cc1nn(CC(C)C)c(Cl)c1C(=O)N(c1ccc(Cl)cc1F)S(C)(=O)=O | -18% | -6% | -26% | -2 | 8% | 3%
COCCSc1ccccc1C(=O)Nc1nncs1 | -4% | -11% | 25µM* | x | 43% | -19%
O=c1[nH]cc(N2CCCCCC2)c(=O)[nH]1 | -1% | -11% | 50µM* | 5 | 50% | 1%
COc1ccc(CCN(C)C(=O)C2CC(=O)N(Cc3ccc(C)cc3)C2)cc1OC (stereo not drawn) | -3% | -9% | 0%[59 µM] | 3 | 26% | 4%
c1ccc(-c2cnnc(-c3ccccn3)n2)cc1 | 11µM* | 4% | x | -4 | 34% | x
O=S(=O)(c1ccccc1)c1nc(-c2cccs2)oc1NCCCn1ccnc1 | u | -4% | -1%[12.7 µM] | 4 | 20% | u
Cc1ccc(Cl)cc1N(C)C(=O)c1noc2c1CCCCC2 | -4% | x | -2%[59 µM] | x | 8% | 11%[57.1 µM]
CCOC(=O)c1sc(NC(=O)c2c(-c3ccccc3)c(-c3ccccc3)nn(C)c2=O)nc1C | u | x | u | x | -7% | -36%
CCOC(=O)C1CCCN(C(=O)c2ccc3c(c2)N(Cc2ccccc2)C(=O)c2ccccc2S3(=O)=O)C1 (stereo not drawn) | -11% | x | 4%[59 µM] | x | 44% | u
COc1ccc(C(=O)c2c(C(F)(F)F)oc3c2C(=O)c2ccccc2C3=O)cc1OC | u | 5% | 14µM* | -2 | u | u
CCN(C(=O)COC(=O)CCC(=O)c1ccccc1)c1c(N)n(Cc2ccccc2)c(=O)[nH]c1=O | 0% | 2% | -2%[12.7 µM] | -10 | 37% | 5%
SMILES | JMJD2A Tudor | PLK1 PBD inh | G9a block | PI5P4Ka inh | HP1b binding inh | BAZ2B block
COc1cc(NS(=O)(=O)c2ccc(N/C=C\C(=O)c3ccc(C)cc3)cc2)nc(OC)n1 | u | 3.4µM* | x | u | -6% | x
COc1ccc(Nc2nc(N)nc(COc3ccc(OC)cc3)n2)cc1 | -12% | -6% | 17%[59 µM] | 0 | 39% | 10%
COc1ccc(C(=O)/C=C/c2cn(CC(O)CN3CCc4ccccc43)c3ccccc23)cc1 (stereo not drawn) | 22µM* | x | u | x | -31% | u
CCOc1c(Cl)cc(Cl)cc1CNCCSc1nnnn1C | -13% | x | -25%[59 µM] | x | 41% | -17%
Cc1onc(-c2c(F)cccc2Cl)c1C(=O)NC(=S)Nc1c(C)n(C)n(-c2ccccc2)c1=O | -14% | -2% | 32µM* | 4 | 23% | u
COCC(=O)Nc1ncc(S(=O)(=O)c2ccc([N+](=O)[O-])cc2)s1 | u | u | 35µM* | -7 | 7% | x
Cn1c(=O)c(=O)n(C)c2cc(S(=O)(=O)N3CCCC3C(=O)Nc3cccc(F)c3)ccc21 (stereo not drawn) | -11% | x | -29%[59 µM] | x | 32% | -1%
COc1cc(C=O)ccc1Oc1nc(Nc2ccc(F)cc2F)nc(N2CCOCC2)n1 | -16%[11.4 µM] | 21µM* | u | -15 | -21% | u
CC(C)C[C@H]1CN(CCCC[C@@H]2CNC(=O)C(=O)N2CCc2ccccc2)C(=O)C(=O)N1CCc1ccc(O)cc1 | x | -6% | x | -4 | x | x
CC(=O)c1ccccc1NC(=O)c1ccc(N2CCCC2=O)cc1 | 2% | -4% | u | u | 40% | 6%
CCOc1ccc(NC(=O)CC2SC(=O)N(c3ccccc3)C2=O)cc1 (stereo not drawn) | -29% | 9.5µM* | x | -3 | -4% | u
O=C(Cn1cc(F)c(=O)[nH]c1=O)NCCO | -19% | 5.3µM* | 24% | 3 | 6% | x
Cn1nnnc1SCCNCc1ccc(OCc2ccccc2Cl)cc1 | -23% | x | -31%[59 µM] | x | 31% | -18%
Cc1ccc(CNC(=O)Cn2c(=O)ccc3cc(S(=O)(=O)N4CCC(C)CC4)ccc32)cc1 | -2% | x | u | x | 3%[57 µM] | -24%
COc1ccccc1N1C(=O)CC(Sc2nc(C)cc(C)n2)C1=O (stereo not drawn) | -16% | -7% | -6%[59 µM] | x | 32% | 2%
Cc1c(C(=O)NCC2COc3ccccc3O2)oc2ccc(S(=O)(=O)N3CCOCC3)cc12 (stereo not drawn) | -29% | -3% | 50µM* | 8 | 6% | 4%
Oc1ccc(N=Nc2n[nH]c(-c3ccc(Br)cc3)n2)cc1 | -13% | 2% | 24%[59 µM] | -13 | 7% | -2%
COc1ccc(C(=O)Nc2cc(OC)cc3cccnc23)cc1 | 5% | -7% | 6%[2.33 µM] | 20 | 52% | -7%
S=C(NCCCN(Cc1ccc(Cl)c(Cl)c1)c1ccc(Br)cn1)NCCc1cnc[nH]1 | 40µM* | x | x | x | x | x
CN1CCN(CCCCOc2ccc(Br)cc2)CC1 | 20µM* | 3% | 4.5µM* | 1 | u | 56µM*

Screening data as filed in PubChem BioAssay.
